For some of these results: Potency and affinity values are given separately.

The values that follow come from ChEMBL document CHEMBL3988442, “University of Dundee, Small-Polar-MMV Screening Library” (2021).

What all share (set-up): scale not given: direction of the effect not stated beside the values
For assay [1], the target named is Protein translocase subunit SecA (Escherichia coli (strain K12)) (UniProt P10408). Briefly: Assay to Identify E. coli SecA ATPase Inhibitors. Type of assay: functional. To be noted: 30 µM.
Protein translocase subunit SecA (Escherichia coli (strain K12)), sequence (P10408 whole entry): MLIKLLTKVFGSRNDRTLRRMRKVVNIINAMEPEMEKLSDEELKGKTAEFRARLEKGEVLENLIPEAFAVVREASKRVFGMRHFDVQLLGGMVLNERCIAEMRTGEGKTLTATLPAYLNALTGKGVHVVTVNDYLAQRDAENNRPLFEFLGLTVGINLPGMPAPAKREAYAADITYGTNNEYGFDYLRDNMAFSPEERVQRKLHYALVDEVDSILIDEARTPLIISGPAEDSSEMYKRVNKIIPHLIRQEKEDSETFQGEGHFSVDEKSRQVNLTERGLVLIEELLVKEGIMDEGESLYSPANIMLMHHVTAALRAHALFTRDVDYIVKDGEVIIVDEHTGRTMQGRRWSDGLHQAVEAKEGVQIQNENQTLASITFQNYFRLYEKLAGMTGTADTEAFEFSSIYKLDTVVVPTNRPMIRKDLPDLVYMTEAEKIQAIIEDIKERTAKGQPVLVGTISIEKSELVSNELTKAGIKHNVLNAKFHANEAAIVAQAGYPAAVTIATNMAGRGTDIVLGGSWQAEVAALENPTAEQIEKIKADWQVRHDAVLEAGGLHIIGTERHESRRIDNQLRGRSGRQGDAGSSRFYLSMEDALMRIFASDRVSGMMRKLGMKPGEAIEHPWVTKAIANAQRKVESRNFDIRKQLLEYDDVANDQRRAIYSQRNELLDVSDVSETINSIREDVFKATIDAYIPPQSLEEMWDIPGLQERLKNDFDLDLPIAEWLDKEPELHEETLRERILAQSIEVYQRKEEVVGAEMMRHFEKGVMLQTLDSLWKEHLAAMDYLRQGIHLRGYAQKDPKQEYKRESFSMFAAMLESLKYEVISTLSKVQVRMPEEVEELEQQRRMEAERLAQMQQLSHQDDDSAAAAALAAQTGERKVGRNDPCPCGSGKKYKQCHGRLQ
Assay [2] has as its target T1, Ubiquitin-activating enzyme e1, putative (Leishmania donovani (strain BPK282A1)) (UniProt E9BSI1).
T1 sequence (whole entry): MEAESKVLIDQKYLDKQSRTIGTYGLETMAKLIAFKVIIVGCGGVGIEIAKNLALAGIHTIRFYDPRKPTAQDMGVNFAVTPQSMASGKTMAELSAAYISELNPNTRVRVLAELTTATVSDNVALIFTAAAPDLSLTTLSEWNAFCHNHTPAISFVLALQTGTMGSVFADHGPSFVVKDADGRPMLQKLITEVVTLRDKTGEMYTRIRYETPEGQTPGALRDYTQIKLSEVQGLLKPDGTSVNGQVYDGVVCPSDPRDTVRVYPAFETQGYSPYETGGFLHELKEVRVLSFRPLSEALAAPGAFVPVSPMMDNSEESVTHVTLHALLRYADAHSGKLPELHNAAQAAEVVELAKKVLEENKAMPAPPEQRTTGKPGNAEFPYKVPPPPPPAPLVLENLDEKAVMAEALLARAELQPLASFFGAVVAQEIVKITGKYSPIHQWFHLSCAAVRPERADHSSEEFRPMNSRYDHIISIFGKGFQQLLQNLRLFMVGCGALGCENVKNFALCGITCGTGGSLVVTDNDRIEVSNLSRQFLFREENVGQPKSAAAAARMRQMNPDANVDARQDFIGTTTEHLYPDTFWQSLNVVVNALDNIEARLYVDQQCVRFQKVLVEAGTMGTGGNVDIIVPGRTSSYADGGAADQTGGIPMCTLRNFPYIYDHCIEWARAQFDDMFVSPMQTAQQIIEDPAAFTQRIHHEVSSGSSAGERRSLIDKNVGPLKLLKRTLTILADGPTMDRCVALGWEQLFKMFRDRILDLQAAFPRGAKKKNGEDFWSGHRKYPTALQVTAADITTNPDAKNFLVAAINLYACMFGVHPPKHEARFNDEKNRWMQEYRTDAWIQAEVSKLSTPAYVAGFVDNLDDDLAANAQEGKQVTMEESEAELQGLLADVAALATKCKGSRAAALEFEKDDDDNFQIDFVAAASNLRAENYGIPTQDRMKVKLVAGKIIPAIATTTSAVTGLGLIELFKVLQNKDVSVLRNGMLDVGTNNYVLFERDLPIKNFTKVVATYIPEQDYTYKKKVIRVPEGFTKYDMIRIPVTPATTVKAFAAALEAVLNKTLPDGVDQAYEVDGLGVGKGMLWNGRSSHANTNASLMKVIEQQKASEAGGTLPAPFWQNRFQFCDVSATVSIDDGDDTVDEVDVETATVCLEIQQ
The experiment in a line: Leishmania donovani Ubiquitin Activating Enzyme (LdE1). Type of assay: functional. To be noted: 30 µM.

Assay [3] deals with AMP-activated protein kinase, AMPK (Homo sapiens) (UniProt P54646+O43741+P54619+Q9UGJ0+Q9Y478+Q13131+Q9UGI9). The experiment in a line: AMP-dependent Kinase enzyme assay. An in vitro enzyme assay that detects ADP turnover that is directly proportional to AMPK activity. This uses naive AMPK that is activated during the assay with MK-8722. Type of assay: functional. To be noted: 30 µM.

The target in assay [4] is Sialic acid-binding Ig-like lectin 9 (Homo sapiens) (UniProt Q9Y336). The experiment in a line: Hs-Siglec9 ALPHAscreen SOP 20170721. As to conditions: 10 µM. (Bead proximity is the source of the signal in Alpha formats.)
Sialic acid-binding Ig-like lectin 9 (Homo sapiens), sequence (Q9Y336 whole entry): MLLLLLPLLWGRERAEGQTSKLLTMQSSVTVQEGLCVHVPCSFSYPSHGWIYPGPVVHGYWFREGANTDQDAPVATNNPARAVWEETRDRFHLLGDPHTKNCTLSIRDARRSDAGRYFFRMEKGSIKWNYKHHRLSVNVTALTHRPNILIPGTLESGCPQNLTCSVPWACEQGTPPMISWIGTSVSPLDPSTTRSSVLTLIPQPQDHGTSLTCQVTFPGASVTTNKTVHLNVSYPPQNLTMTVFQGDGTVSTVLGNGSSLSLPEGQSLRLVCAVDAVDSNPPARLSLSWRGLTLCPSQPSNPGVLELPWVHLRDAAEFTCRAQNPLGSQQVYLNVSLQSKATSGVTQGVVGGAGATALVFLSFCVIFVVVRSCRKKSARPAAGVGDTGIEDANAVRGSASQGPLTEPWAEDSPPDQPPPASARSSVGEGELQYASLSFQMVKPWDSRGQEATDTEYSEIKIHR
Assay [5] deals with Trypanosoma cruzi. Briefly: Trypanosoma cruzi phosphomannomutase and mannose-1-phosphate guanylyltransferase assay. The class given is functional. As to conditions: 10 µM.
Assay [6] concerns the target T2, Arginase-2, mitochondrial (Homo sapiens) (UniProt P78540).
T2 sequence (whole entry): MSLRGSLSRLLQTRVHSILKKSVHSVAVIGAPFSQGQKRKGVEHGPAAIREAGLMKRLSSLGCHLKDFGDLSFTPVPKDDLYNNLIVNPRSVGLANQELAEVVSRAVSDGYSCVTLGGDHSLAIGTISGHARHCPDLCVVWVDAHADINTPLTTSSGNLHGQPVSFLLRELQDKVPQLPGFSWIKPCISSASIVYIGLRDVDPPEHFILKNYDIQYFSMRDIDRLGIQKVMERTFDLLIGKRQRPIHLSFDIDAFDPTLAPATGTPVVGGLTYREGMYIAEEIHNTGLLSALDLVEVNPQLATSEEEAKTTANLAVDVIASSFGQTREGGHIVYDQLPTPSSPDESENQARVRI
Briefly: in vitro enzyme assay to detect the production of urea directly proportional to the activity of Arginase II. Further: in the data most compounds retested in dose-response had high values. Type of assay: functional. To be noted: 33.3 µM.

The target of assay [7] is T3, Proteasome subunit beta (Trypanosoma cruzi) (UniProt O96673).
T3 sequence (whole entry): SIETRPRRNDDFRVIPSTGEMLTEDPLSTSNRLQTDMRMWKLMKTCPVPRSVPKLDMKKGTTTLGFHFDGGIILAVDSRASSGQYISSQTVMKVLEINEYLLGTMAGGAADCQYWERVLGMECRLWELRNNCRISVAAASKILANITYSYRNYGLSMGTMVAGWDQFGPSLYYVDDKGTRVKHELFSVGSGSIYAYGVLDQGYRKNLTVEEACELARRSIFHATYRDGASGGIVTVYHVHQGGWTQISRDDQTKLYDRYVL
The experiment in a line: Trypanosoma cruzi proteasome chymotrypsin-like activity (TcProtChymo) assay. Further: in the data most compounds retested in dose-response had high values. The class given is functional. As to conditions: 9.37 µM.

For assay [8], the species on record is Homo sapiens. Briefly: To identify inhibition of the IFN signalling (Jak-Stat) pathway via expression of an eGFP reporter gene under the control of an IFN-stimulated response element (ISRE) containing MxA promoter. The class given is functional. To be noted: 30 µM.
Assay [9] concerns the target T4, Tyrosyl-tRNA synthetase, putative (Trypanosoma cruzi (strain CL Brener)) (UniProt Q4DSP6).
T4 sequence (whole entry): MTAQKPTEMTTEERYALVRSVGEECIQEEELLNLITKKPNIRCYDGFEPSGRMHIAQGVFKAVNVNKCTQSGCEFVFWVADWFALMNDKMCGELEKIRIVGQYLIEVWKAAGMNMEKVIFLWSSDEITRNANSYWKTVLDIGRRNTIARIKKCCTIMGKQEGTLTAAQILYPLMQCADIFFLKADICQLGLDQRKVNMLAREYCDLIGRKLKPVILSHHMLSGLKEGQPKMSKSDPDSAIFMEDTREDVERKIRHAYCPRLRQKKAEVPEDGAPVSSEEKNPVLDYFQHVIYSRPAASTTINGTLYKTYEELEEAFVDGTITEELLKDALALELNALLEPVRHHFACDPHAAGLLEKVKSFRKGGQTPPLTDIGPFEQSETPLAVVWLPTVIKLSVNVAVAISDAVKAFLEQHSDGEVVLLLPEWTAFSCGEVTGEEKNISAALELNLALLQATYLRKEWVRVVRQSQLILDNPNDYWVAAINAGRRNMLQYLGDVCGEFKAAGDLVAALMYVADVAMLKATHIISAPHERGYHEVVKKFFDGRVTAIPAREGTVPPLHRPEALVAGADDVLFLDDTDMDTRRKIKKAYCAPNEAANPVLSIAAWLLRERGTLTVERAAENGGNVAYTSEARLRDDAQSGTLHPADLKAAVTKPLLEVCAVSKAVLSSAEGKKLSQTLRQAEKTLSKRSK
The experiment in a line: Trypanosoma cruzi tyrosyl tRNA synthetase (TcYRS) _High Tyrosine SOP. Further: in the data most compounds retested in dose-response had high values. The class given is functional. As to conditions: 30 µM.

Assay [10] addresses T4, Tyrosyl-tRNA synthetase, putative (Trypanosoma cruzi (strain CL Brener)). Briefly: Trypanosoma cruzi tyrosyl tRNA synthetase (TcYRS) SOP. To be noted: 30 µM. Type of assay: functional.
In assay [11] the target is Chromo domain-containing protein 1 (Saccharomyces cerevisiae (strain ATCC 204508 / S288c) (Baker's yeast)) (UniProt P32657). The experiment in a line: ScCHD-1 Enzyme Inhibition Assay. Further: in the data most compounds retested in dose-response had high values. Type of assay: functional. As to conditions: 30 µM.
Chromo domain-containing protein 1 (Saccharomyces cerevisiae (strain ATCC 204508 / S288c) (Baker's yeast)), sequence (P32657 whole entry, the tested form may be a part): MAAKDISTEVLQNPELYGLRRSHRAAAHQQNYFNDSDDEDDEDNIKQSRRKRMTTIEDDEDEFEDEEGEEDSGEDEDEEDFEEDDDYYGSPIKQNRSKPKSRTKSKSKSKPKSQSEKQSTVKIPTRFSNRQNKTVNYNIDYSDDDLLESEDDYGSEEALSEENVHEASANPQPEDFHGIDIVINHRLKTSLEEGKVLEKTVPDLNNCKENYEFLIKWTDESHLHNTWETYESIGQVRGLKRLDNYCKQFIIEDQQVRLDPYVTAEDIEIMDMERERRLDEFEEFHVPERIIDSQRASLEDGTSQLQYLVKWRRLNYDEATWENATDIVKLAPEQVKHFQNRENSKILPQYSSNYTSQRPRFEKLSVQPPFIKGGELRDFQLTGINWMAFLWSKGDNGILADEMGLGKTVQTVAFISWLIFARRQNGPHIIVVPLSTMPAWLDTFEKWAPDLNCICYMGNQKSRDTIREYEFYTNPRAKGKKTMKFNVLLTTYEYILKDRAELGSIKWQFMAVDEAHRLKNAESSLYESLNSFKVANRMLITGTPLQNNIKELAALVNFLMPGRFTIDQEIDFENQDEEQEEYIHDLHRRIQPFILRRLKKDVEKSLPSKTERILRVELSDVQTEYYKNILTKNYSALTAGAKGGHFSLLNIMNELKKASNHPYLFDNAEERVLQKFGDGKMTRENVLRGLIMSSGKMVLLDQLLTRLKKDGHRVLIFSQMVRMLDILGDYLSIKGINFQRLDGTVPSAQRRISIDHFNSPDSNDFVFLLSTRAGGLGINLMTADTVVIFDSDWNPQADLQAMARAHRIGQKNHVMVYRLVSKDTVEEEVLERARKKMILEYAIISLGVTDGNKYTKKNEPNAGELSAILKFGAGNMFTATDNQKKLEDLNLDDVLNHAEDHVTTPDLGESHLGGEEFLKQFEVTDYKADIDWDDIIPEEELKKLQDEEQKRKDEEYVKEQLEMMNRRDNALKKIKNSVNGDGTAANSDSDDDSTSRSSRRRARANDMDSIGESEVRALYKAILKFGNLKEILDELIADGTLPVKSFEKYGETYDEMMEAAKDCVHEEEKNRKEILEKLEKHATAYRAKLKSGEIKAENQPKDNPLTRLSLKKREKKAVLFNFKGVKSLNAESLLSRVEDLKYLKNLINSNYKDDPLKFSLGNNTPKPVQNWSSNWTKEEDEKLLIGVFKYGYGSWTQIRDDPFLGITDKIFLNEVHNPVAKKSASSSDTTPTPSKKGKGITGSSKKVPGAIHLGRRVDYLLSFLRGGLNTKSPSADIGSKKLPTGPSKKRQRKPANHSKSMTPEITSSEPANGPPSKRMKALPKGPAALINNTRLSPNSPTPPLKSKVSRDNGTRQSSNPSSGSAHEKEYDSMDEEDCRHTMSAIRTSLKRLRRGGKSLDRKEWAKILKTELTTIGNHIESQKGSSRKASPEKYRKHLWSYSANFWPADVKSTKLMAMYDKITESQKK

In the case of `CC(C)CN1C(=O)c2ccc(C(=O)NCCc3c[nH]cn3)cc2C1=O`, the Percent Effect was -1.59% in assay [1]; -1.33% in assay [2]; 14.6% in assay [3]; 3.62% in assay [4]; -7.07% in [5]; -9.68% in [6]. Further, the Percent Effect in assay [7] was 8.87%; in assay [8], -4.06%; in assay [9], 5.29%; in assay [10] it was 5.13%; in [11], -5.85%.

In the case of `C1CC(NCc2nc(C3CC3)no2)CN(Cc2noc(C3CC3)n2)C1` (stereo unspecified), the Percent Effect in [1] is -2.33%; in assay [2], 24.3%; in assay [3] it was -2.39%; in [4] it was -3.6%; in assay [5], -6.32%; in assay [6], -12.4%. The Percent Effect was 11.2% in assay [7]; 27% in assay [8]; -0.493% in [9]; 6.17% in assay [10]; -4.12% in assay [11].

Regarding `Cc1cccc(-n2cc(C(=O)N3CCCC(n4cccn4)C3)nn2)c1` (stereo unspecified), the Percent Effect in assay [1] is -6.43%; in [2], 23.4%; in assay [3] it was -0.0164%; in assay [4] it was -1.49%; in assay [5] it was 5.78%; in assay [6], -2.74%. Moreover, the Percent Effect is 27.4% in [7]; 4.51% in assay [8]; 6.67% in assay [9]; 25.9% in [10]; -14.2% in assay [11].

Consider `Cc1nc(CNC(C)c2ccc(OCC(=O)NC3CC3)cc2)cs1` (stereo unspecified), for which the Percent Effect in assay [1] is -1.09%; in [2] it was 19%; in [3], -0.957%; in assay [4], -2.32%; in assay [5], -2.15%; in assay [6], -8.82%. In addition, the Percent Effect was 23.8% in [7]; 3.09% in assay [8]; 4.17% in assay [9]; -48.1% in assay [10]; -24.3% in [11].

Take `O=C(NCc1ccccn1)[C@@H]1CCO[C@@H]2CCN(Cc3ccoc3)C[C@H]21`: the Percent Effect in [1] is -4.59%; in [2], 8.11%; in assay [3], 7.22%; in assay [4], -2.83%; in assay [5], -3.03%; in assay [6], 0.955%. Besides, the Percent Effect is 17.5% in [7]; 3.21% in assay [8]; 4.32% in assay [9]; 15.4% in [10]; -2.07% in [11].

In the case of `CC(O)CN1CCN(C(=O)c2ccc(N(C)C)nc2)CC1` (stereo unspecified), the Percent Effect in assay [1] is -1.4%; in assay [2], 33.8%; in [3], -9.23%; in [4], 0.151%; in assay [5], 4.68%; in [6], 0%. The Percent Effect in [7] was 11%; in [8], 8.66%; in assay [9] it was 7.77%; in assay [10], 9.76%; in assay [11] it was -4.89%.

Consider `CN(Cc1cnn(C)c1)C(=O)c1ccc(=O)n(C)n1`, for which the Percent Effect in assay [1] was -3.21%; in assay [2], 7.89%; in assay [3] it was 2.81%; in assay [4], -2.3%; in assay [5] it was 5.16%; in assay [6] it was -5.92%. Also, the Percent Effect is 12.9% in [7]; 9.62% in [8]; 6.38% in assay [9]; 10.4% in assay [10]; -4.41% in [11].

For `O=C(Cc1ccccn1)N1CCN(C(=O)c2cccc3[nH]ncc23)CC1`, the Percent Effect was -1.44% in assay [1]; 3.8% in [2]; 15.9% in assay [3]; -3.99% in assay [4]; -0.103% in [5]; 2.8% in [6]. The Percent Effect in assay [7] was 5.15%; in assay [8], 4.63%; in [9] it was 5.21%; in assay [10] it was 5.06%; in assay [11], -0.724%.

For the compound `CCn1ccc(C(=O)NCCCN2CCOCC2)n1`, the Percent Effect in assay [1] is -1.56%; in assay [2], 5.2%; in [3] it was -2.13%; in assay [4], 4.7%; in assay [5], -0.492%; in assay [6], -2.76%. Besides, the Percent Effect in assay [7] is 22%; in assay [8] it was 4.11%; in assay [9], 7.53%; in assay [10] it was 13.6%; in [11], 0.597%.

On to `Cc1c[nH]nc1C1CCN(S(=O)(=O)N(C)C)CC1`, for which the Percent Effect was -3.15% in [1]; 1.35% in [2]; -2.65% in assay [3]; 1.12% in assay [4]; -7.12% in assay [5]; -1.16% in assay [6]. For the same compound, the Percent Effect is -3.59% in [7]; 9.82% in [8]; 2.15% in assay [9]; 6.49% in assay [10]; -2.55% in assay [11].

As for `C=C(C)COCCNC(=O)C1CCCN1C(C)=O` (stereo unspecified), the Percent Effect in assay [1] was -2.72%; in assay [2] it was 18.2%; in assay [3], -0.215%; in assay [4], 2.93%; in [5] it was 7.3%; in assay [6], -1.78%. Besides, the Percent Effect in [7] is 5.41%; in [8] it was 6.11%; in assay [9], 5.83%; in assay [10], 21.9%; in assay [11], -8.29%.
